In PubChem BioAssay (Tox21) one finds Potency data, which are given here for 40 compounds.

Values joined by “and” are separate entries in the source; they are usually repeats but may differ in a detail not shown here. Equal values may be shown once. Results filed as inconclusive are left out. Where a call stands in place of a potency, no number is given. Where a structure was tested more than once in an assay, its records may differ in their call. Active and inactive are the calls of the source. Calls come from the whole dose curve; as a rule, active = well fitted inhibition curve with a large enough effect in the repeat runs; inconclusive = weak or mixed curves; inactive = no such curve, though single readings can be large or run the other way.
Potency is the fitted concentration of half-maximal effect.

The test deals with Cytochrome P450 2D6 (Homo sapiens) (UniProt P10635). Briefly: Cytochrome P450 Family 2 Subfamily D Member 6 (CYP2D6) small molecule antagonists: luciferase reporter qHTS assay (AID 1671196). Note: nearly all actives have a fitted effect of over 50% in size. Conditions: P450-Glo CYP2D6 enzyme assay, luciferin luminescence, 1 h; series mostly up to 115 µM. The source says: U.S. Tox21 Program National Center for Advancing Translational Sciences [NCATS] U.S. Environmental Protection Agency [EPA] National Institutes of Environmental Health Sciences [NIEHS] National Toxicology Program [NTP] U.S. Food and Drug Administration [FDA] Tox21 Assay Overview: Cytochrome P450 (CYP) enzymes are membrane-bound hemeproteins that play a key role in metabolism of drugs and xenobiotics. Evaluation of the effect of chemicals on CYP isozymes is useful to minimize the adverse drug reactions and toxicities in drug development process. Tox21 chemicals were tested for their effect on CYP enzyme activities by using P450-Glo (TM) screening systems (Promega Corporation, Madison, WI). These systems provide a luminescent method containing proluciferin substrates and are converted to luciferin products by CYP isozymes. The luciferin products formed are detected with a luciferin detection reagent, and the amount of light produced is proportional to CYP activity. P450-Glo (TM) CYP2D6 screening system (Catalog. No. V9890) was used to detect the compounds that interfere in CYP2D6 activity.
Cytochrome P450 2D6 (Homo sapiens), sequence (P10635 whole entry, looked up): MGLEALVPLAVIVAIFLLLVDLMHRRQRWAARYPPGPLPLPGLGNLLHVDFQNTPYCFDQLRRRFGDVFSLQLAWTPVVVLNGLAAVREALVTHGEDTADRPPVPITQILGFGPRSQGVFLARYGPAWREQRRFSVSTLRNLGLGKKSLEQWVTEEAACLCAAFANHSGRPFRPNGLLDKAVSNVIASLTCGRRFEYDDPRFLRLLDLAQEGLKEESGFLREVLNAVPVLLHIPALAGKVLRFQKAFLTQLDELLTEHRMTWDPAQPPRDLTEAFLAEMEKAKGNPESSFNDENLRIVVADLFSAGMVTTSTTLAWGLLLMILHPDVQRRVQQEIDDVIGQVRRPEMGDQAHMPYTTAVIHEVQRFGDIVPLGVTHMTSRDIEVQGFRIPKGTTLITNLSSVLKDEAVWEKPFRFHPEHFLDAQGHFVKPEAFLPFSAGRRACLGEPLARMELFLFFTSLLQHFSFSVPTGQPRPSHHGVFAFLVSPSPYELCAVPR
Tox21 Assay Protocol Summary: Two ul of enzyme-substrate mix was dispensed into medium binding white/solid 1536-well plates (Greiner Bio-One North America Inc., Monroe, NC) using a BioRaptr Flying Reagent Dispenser (FRD, Beckman Coulter, Brea, CA). […] The assay plates were incubated at room temperature for 10 min. Then 2 ul of NADPH regeneration solution was added to each well of the assay plates using an FRD and incubated at room temperature for 1 h. The reaction was stopped by adding 4 ul of detection reagent using an FRD and after 20 min incubation at room temperature the luminescence signal was measured using a ViewLux plate reader (Perkin Elmer, Shelton, CT). Data were expressed as relative luminescence units.
For orientation: A reporter such as luciferase makes a cellular process visible.
As to `C=CC(C)(CCC=C(C)C)OC=O` (stereo not given), the Potency entry was “inactive”. In the case of `CC(C)=CCNc1ncnc2c1ncn2[C@@H]1O[C@H](CO)[C@@H](O)[C@H]1O`, the Potency entry was “inactive”. For the compound `Cc1cc(C(C)(C)C)cc(C)c1CC1=NCCN1`, the Potency was 3.47 µM (active). As to `OC12N=C(c3ccccc3)SC1Cc1cc(Cl)ccc12` (stereo not given), the Potency was 39.9 µM (active).

`OC/C=C/CO`: the Potency was 17.8 µM (active). The value for `CNC(=O)c1ccccc1Sc1ccc2c(/C=C/c3ccccn3)n[nH]c2c1` was 30.9 µM (active). Under `ClCCl` stands “inactive”; under `C=Cc1cccc(C)c1`, 39.5 µM (active) and inactive.

Regarding `CCCCCCCCCCCCCC[N+](C)(C)C`, the Potency was 3.06 µM (active) and 3.17 µM (active) and 3.47 µM (active). Under `Cc1c(F)c(N2CCNC(C)C2)cc2c1c(=O)c(C(=O)O)cn2C1CC1` (stereo not given) stands “inactive”; under `Nc1cc(Cl)c(O)c(Cl)c1`, 15.9 µM (active); under `Nc1ccc(NCCO)c([N+](=O)[O-])c1`, 35.6 µM (active). The value for `Nc1nc(N)nc(-c2cc(Cl)ccc2Cl)n1` was “inactive”; that for `Nc1ccc(C(=O)O)c(O)c1` was “inactive”; that for `CCCCOC(=O)CO` was “inactive”. Under `O=[N+]([O-])c1ccc(O)cc1C(F)(F)F` stands 14.2 µM (active). As for `CC/C=C\CCCCCO`, the Potency entry is “inactive”. Consider `COc1cccc(OC)c1C(=O)O`, for which the Potency result was “inactive”. The value for `C=C(CC)C(=O)c1ccc(OCC(=O)O)c(Cl)c1Cl` was 25 µM (active) and inactive. Under `O=C(O)c1cc(N=Nc2ccc([N+](=O)[O-])cc2)ccc1O` stands 69.7 µM (active); under `CCC(=O)C(=O)CC`, “inactive”. Regarding `CCCCCCCCCCC[C@@H](C[C@@H]1OC(=O)[C@H]1CCCCCC)OC(=O)[C@H](CC(C)C)NC=O`, the Potency entry was “inactive”.

As to `CN(C)C(=O)COC(=O)Cc1ccc(OC(=O)c2ccc(N=C(N)N)cc2)cc1`, the Potency result is “inactive”. The value for `COC(=O)c1ccccc1OC` was “inactive”. The value for `O=C(/C=C/c1ccc(O)c(O)c1)O[C@@H](C(=O)O)[C@@H](OC(=O)/C=C/c1ccc(O)c(O)c1)C(=O)O` was 31.7 µM (active); that for `COC(=O)c1ccccc1C` was “inactive”. Under `O=C(Oc1ccccc1)Oc1ccccc1` stands “inactive”; under `O=C(Nc1ccc2c(O)c(N=Nc3ccc(N=Nc4ccc(S(=O)(=O)O)cc4)cc3)c(S(=O)(=O)O)cc2c1)c1ccccc1`, 35.6 µM (active); under `CC(=O)c1ccc(C(C)=O)cc1`, “inactive”. With `CC[N+](CC)(CC)CCOc1ccc(/C=C/c2ccccc2)cc1`, the Potency was 15.5 µM (active). As to `CCN(CC)C(=O)c1cc(S(=O)(=O)Cc2ccccc2)c(N2CCC(c3ccccc3)CC2)cc1N(CC)CCN(C)C`, the Potency was 8.84 µM (active). Under `FC(F)(F)c1cccc(Cl)c1` stands “inactive”. Under `CCO[C@@H]1O[C@H](C(COCc2ccccc2)OCc2ccccc2)[C@H](OCc2ccccc2)[C@H]1O` (stereo not given in full) stands 38.9 µM (active).

On to `Cc1c(C)c2c(c(C)c1O)CC[C@@](C)(CCC[C@H](C)CCC[C@H](C)CCCC(C)C)O2`, for which the Potency entry is “inactive”.

Regarding `C=C(C)C(=O)OCCCCCCCCCC`, the Potency result is “inactive”. The value for `O=[N+]([O-])c1ccc(F)c(Cl)c1` was “inactive”. On to `Cc1cc(=O)oc2cc(O)cc(O)c12`, for which the Potency entry is “inactive”.

As for `Oc1ccccc1O`, the Potency entry is “inactive”. The value for `O=C(/C=C/c1ccccc1)OC/C=C/c1ccccc1` was “inactive”.

Regarding `Cc1ccc(C(=O)O)cc1`, the Potency result was “inactive”.
